Data published in PubChem BioAssay (EPA / NIEHS).
Inconclusive results are not listed. A structure can be active in one record and inactive in another. Calls of active or inactive are those of the source. Rule for the calls, unless noted: active = hit-call score of the fitted dose curve at least 0.9, where 1 is the maximum; inactive = score below 0.9.

Assays:
[1] = BSK_3C_TissueFactor: BioMAP Diversity Plus: 3C Assay for Tissue Factor Biomarker Activity (AID 2282997); details: BioMAP 3C HUVEC, tissue factor biomarker readout; actives raise or lower the signal
Summary of the method: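 Values derive from bidirectional curve fitting against DMSO of Tissue Factor ELISA signals, taken 24 h after dosing primary human umbilical vein endothelial cells.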

[2] = read-out: Intercellular Adhesion Molecule 1 (ICAM1), ICAM1 (gene 3383); assay: BSK_3C_ICAM1: BioMAP Diversity Plus: 3C Assay for Intercellular Adhesion Molecule 1 (ICAM1) Biomarker Activity (AID 2283003); details: primary human endothelial cells (HUVEC); actives raise or lower the signal
Summary of the method: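 Primary human umbilical vein endothelial cells in the BioMAP 3C system were exposed to chemicals for 24 h, then ICAM-1 was quantified by ELISA. Activity was fitted bidirectionally against the DMSO negative control baseline.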

[3] = read-out: E-selectin (Homo sapiens) (UniProt P16581); assay: BSK_3C_Eselectin: BioMAP Diversity Plus: 3C Assay for Eselectin Biomarker Activity (AID 2283015); details: primary human endothelial cells (HUVEC); actives raise or lower the signal
Summary of the method: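 Human vascular endothelium from umbilical vein is exposed to test chemicals for 24 h. E-selectin levels are read by ELISA and compared with DMSO controls.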

[4] = read-out: Thrombomodulin, THBD (gene 7056); assay: BSK_3C_Thrombomodulin: BioMAP Diversity Plus: 3C Assay for Thrombomodulin Biomarker Activity (AID 2283029); details: primary human endothelial cells (HUVEC); actives raise or lower the signal
Summary of the method: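 Primary human umbilical vein endothelial cells (3C system) were exposed to chemical for 24 h, then thrombomodulin levels were measured by ELISA. Activity was fitted bidirectionally against the DMSO negative control as baseline.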

[5] = read-out: Vascular endothelial growth factor receptor 2 (Homo sapiens) (UniProt P35968); assay: BSK_4H_VEGFRII: BioMAP Diversity Plus: 4H Assay for Vascular endothelial growth factor receptor 2 (VEGFR2) Biomarker Activity (AID 2283031); details: primary human endothelial cells (HUVEC); actives raise or lower the signal;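 for AC50: cell-surface VEGFR2 protein level quantified by ELISA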
Summary of the method: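 VEGFRII levels on human vascular endothelial primary cells were determined by ELISA at 24 hours post-dosing, with gain- or loss-of-signal fitted against DMSO controls.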

[6] = read-out: Thrombomodulin, THBD (gene 7056); assay: BSK_CASM3C_Thrombomodulin: BioMAP Diversity Plus: CASM3C Assay for Thrombomodulin Biomarker Activity (AID 2283051); details: primary human coronary artery smooth muscle cells; actives raise or lower the signal;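 note: thrombomodulin protein level measured by ELISA 24 h after dosing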
[7] = read-out: Vascular cell adhesion molecule 1 (VCAM1), VCAM1 (gene 7412); assay: BSK_CASM3C_VCAM1: BioMAP Diversity Plus: CASM3C Assay for Vascular cell adhesion molecule 1 (VCAM1) Biomarker Activity (AID 2283055); details: primary human coronary artery smooth muscle cells; actives raise or lower the signal;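 note: VCAM-1 protein level quantified by ELISA on the cells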
CD40, CD40 (gene 958) = assay: BSK_SAg_CD40: BioMAP Diversity Plus: SAg Assay for CD40 Biomarker Activity (AID 2283088); details: primary human HUVEC with PBMC; actives raise or lower the signal
Summary of the method: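 Fluorescence ELISA read-out of CD40 from umbilical vein endothelium plus peripheral blood mononuclear cells, sampled 24 h after dosing. Values come from bidirectional curve fitting with DMSO as baseline.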

[8] = ATG_GRE_CIS: Attagene CIS-FACTORIAL HepG2 Assay for human Glucocorticoid Response Elements (GRE) (AID 2282947); details: HepG2 GRE cis-reporter, Attagene multiplex mRNA; actives raise or lower the signal
Summary of the method: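 Assay uses human hepatoma HepG2 cells transfected with cis-promoter reporter units, exposed 24 h. mRNA from reporters detected by RT-PCR plus capillary electrophoresis; DMSO serves as negative control and baseline.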

[9] = molecular target: Hypoxia-inducible factor 1-alpha (Homo sapiens) (UniProt Q16665); assay: ATG_HIF1a_CIS: Attagene CIS-FACTORIAL HepG2 Assay for human Hypoxia Inducible Factor 1 (HIF1A) (AID 2282951); details: HepG2 Attagene cis-factorial HIF1a reporter transcription; actives raise or lower the signal
Summary of the method: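 HepG2 cells transiently transfected with multiplexed cis-promoter reporter units; reporter mRNA read 24 h after dosing by RT-PCR, 6-FAM primer-extension labelling, HpaI digestion and capillary electrophoresis. Bidirectional fit versus DMSO baseline.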

[10] = molecular target: Paired box protein Pax-6 (Homo sapiens) (UniProt P26367); assay: ATG_Pax6_CIS: Attagene CIS-FACTORIAL HepG2 Assay for human Paired Box 6 (PAX6) (AID 2282956); details: HepG2 CIS-FACTORIAL PAX6 reporter transcription, RNA readout; actives raise or lower the signal
Summary of the method: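 HepG2 cells transiently transfected with cis-promoter-driven multiplexed reporter units sensing endogenous transcription factor activity; 24 h chemical exposure. Reporter mRNA quantified by RT-PCR, 6-FAM labelling, HpaI digestion and capillary electrophoresis; bidirectional fit versus DMSO baseline.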

[11] = ATG_M_06_TRANS: Attagene TRANS-FACTORIAL HepG2 Assay for M06 Transcription Factor (Internal Marker) (AID 2282983; active = hit-call score of the fitted dose curve at least 0.9, where 1 is the maximum;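 note: reporter transcript level by RT-PCR then capillary electrophoresis fluorescence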); details: HepG2 Attagene TRANS M06 internal marker reporter
Summary of the method: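 Measured by capillary electrophoresis of fluorescently labelled RT-PCR products, this endpoint reflects reporter mRNA in HepG2 cells harbouring exogenous NR-GAL4 reporter constructs after 24 h exposure, with DMSO as baseline.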

[12] = ATG_NRF2_ARE_CIS: Attagene CIS-FACTORIAL HepG2 Assay for human Nuclear Factor Erythroid 2 Related Factor 2 (NFR2) response to Antioxidant Response Elements (ARE) (AID 2282992); details: HepG2 Attagene ARE/NRF2 reporter, transcription factor activity; actives raise or lower the signal;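 for AC50: reporter mRNA level measured by RT-PCR and capillary electrophoresis fluorescence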
Summary of the method: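 HepG2 cells transiently transfected with multiplexed cis-element reporter constructs, 24 h after chemical dosing; reporter mRNA quantified by RT-PCR, fluorescent primer extension, HpaI digestion and capillary electrophoresis. Bidirectional fit relative to DMSO.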

[13] = molecular target: Cellular tumor antigen p53 (Homo sapiens) (UniProt P04637); assay: ATG_p53_CIS: Attagene CIS-FACTORIAL HepG2 Assay for human p53 Transcription Factor (AID 2282994); details: HepG2 p53 cis-element reporter, Attagene mRNA; actives raise or lower the signal
Summary of the method: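 HepG2 cells transiently transfected with cis-regulated multiple reporter transcription units, dosed 24 h. Reporter mRNA measured by RT-PCR, 6-FAM primer extension, HpaI digestion and capillary electrophoresis; bidirectional fit relative to DMSO.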

[14] = molecular target: human Peroxisome Proliferator-activated Receptor alpha (PPARa), PPARA (gene 5465) (UniProt Q07869); assay: ATG_PPARa_TRANS: Attagene TRANS-FACTORIAL HepG2 Assay for human Peroxisome Proliferator-activated Receptor alpha (PPARa) (AID 2283001; active = hit-call score of the fitted dose curve at least 0.9, where 1 is the maximum;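 for AC50: potency for gain of reporter signal over DMSO so agonist or activator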)
Summary of the method: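 Reporter transcripts from GAL4-UAS units in transfected HepG2 were quantified 24 h after dosing. Detection used reverse transcription, PCR, fluorescent primer extension and capillary electrophoresis, with DMSO as baseline.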

[15] = ATG_XTT_Cytotoxicity: Cytotoxicity Assessment in the Attagene TRANS-FACTORIAL HepG2 Assay (AID 2283584; active = hit-call score of the fitted dose curve at least 0.9, where 1 is the maximum)
Summary of the method: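 Transfect HepG2 with GAL4-UAS reporter units, dose compound, incubate 24 h, then measure viable cell number by XTT. Fit concentration response against DMSO baseline.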

[16] = ATG_TA_CIS: Attagene CIS-FACTORIAL HepG2 Assay for human TA Basal Promoter (AID 2282964); details: HepG2 Attagene CIS-factorial TA basal promoter reporter; actives raise or lower the signal
Summary of the method: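 Background internal-marker endpoint from a 52-component HepG2 cis-reporter panel. Cells treated 24 h; reporter transcripts quantified via RT-PCR and CE fluorescence against DMSO baseline.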

[17] = CCTE_Harrill_HTTr_Viability_MCF7: CCTE's 6-hour Cell Viability Assessment for the High-Throughput Transcriptomics (HTTr) Platform, in MCF-7 cells cultured in DMEM + 10% fetal bovine serum, Harrill Lab (AID 2284010)
Summary of the method: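 Membrane integrity was scored by high-content imaging of propidium iodide dye exclusion after a 6 h exposure across an eight-point dilution series. Data were fitted bidirectionally relative to DMSO as negative control and baseline.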

[18] = CCTE_Harrill_HTTr_Apoptosis_MCF7: CCTE's 6-hour Apoptosis Assessment for the High-Throughput Transcriptomics (HTTr) Platform, in MCF-7 cells cultured in DMEM + 10% fetal bovine serum, Harrill Lab (AID 2284011)
Summary of the method: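 Cells are dosed with test chemicals at eight concentrations and imaged 6 hours later for caspase-3/7 activity using a green fluorogenic detection reagent. Activity is fitted in both directions against DMSO controls.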

[19] = molecular target: bovine Estrogen Receptor (ER), ESR1 (gene 407238) (UniProt P49884); assay: NVS_NR_bER: NovaScreen (NVS) Nuclear Receptor Binding Assay for bovine Estrogen Receptor (ER) (AID 2283345; active = hit-call score of the fitted dose curve at least 0.9, where 1 is the maximum;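 note: actives lower the bound radioligand count which means they displace the ER ligand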)
Summary of the method: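 Cell-free radioligand binding with bovine uterine membrane extracts, read 18 hours after dosing by scintillation counting. Loss of signal versus DMSO baseline indicates displacement. Primary screen run in duplicate at 25 uM, actives followed in concentration series.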

Measured: AC50

Sequence of Hypoxia-inducible factor 1-alpha (Homo sapiens) (Q16665 whole entry, looked up): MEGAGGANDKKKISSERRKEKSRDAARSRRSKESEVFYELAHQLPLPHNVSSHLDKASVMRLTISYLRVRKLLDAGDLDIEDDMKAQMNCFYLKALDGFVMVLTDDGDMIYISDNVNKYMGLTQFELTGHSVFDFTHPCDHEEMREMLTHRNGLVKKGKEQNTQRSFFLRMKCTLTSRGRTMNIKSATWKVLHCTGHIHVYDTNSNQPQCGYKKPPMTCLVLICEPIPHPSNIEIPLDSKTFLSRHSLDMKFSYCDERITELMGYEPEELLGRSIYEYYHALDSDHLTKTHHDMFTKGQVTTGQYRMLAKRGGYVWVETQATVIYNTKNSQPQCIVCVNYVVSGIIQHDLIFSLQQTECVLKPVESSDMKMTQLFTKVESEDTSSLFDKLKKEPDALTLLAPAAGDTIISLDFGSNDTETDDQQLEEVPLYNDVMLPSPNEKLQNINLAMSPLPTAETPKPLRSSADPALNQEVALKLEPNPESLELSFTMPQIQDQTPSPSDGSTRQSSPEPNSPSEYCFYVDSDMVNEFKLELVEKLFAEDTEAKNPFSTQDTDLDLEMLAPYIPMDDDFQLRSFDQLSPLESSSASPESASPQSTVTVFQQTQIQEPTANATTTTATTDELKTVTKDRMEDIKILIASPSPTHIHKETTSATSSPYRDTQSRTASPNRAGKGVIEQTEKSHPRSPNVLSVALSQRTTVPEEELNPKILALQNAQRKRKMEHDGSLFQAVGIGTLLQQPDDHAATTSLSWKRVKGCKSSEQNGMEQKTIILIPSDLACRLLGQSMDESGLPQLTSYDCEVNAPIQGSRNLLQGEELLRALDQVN
Sequence of E-selectin (Homo sapiens) (P16581 whole entry, looked up): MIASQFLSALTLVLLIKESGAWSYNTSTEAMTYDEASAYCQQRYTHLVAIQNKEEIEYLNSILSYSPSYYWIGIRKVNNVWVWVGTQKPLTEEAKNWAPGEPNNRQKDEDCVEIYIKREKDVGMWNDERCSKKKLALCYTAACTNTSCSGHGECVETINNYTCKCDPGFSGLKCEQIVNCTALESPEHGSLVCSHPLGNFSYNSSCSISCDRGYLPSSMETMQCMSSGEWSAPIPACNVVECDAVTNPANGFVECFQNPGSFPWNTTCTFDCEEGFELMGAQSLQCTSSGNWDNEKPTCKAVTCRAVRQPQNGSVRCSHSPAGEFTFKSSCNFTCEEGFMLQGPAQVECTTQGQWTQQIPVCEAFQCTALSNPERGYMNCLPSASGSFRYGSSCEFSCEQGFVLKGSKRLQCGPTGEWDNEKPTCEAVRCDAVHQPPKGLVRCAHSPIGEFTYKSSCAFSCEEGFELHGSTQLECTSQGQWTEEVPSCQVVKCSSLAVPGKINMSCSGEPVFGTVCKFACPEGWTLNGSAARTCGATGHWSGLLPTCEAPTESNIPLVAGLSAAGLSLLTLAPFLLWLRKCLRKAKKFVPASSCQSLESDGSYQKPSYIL
Sequence of Cellular tumor antigen p53 (Homo sapiens) (P04637 whole entry, looked up): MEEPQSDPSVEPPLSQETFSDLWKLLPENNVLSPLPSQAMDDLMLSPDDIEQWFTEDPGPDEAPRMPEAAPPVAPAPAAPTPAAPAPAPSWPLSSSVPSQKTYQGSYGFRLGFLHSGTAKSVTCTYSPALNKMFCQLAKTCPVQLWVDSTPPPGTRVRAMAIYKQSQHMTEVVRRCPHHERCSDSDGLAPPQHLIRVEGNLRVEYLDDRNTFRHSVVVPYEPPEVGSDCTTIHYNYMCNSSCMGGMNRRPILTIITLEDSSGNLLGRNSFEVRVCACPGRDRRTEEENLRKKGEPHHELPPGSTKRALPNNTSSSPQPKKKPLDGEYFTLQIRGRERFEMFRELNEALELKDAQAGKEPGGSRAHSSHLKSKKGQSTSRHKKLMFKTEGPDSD
Sequence of bovine Estrogen Receptor (ER), ESR1 (gene 407238) (P49884 whole entry, looked up): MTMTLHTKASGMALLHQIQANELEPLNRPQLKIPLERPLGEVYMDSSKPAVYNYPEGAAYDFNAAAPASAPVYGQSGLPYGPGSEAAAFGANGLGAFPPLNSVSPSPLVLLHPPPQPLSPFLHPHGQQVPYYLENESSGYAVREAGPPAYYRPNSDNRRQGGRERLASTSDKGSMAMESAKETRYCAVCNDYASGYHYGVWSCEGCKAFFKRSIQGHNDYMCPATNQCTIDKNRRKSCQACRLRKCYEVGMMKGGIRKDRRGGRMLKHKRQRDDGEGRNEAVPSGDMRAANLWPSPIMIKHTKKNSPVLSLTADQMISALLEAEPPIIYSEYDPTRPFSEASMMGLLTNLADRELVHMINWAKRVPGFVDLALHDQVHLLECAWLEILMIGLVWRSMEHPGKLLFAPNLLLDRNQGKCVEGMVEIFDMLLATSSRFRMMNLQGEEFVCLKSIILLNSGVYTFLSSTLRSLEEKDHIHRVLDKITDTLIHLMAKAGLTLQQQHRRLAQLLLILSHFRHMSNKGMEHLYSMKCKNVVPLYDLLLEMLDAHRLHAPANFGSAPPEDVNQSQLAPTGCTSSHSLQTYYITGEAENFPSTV
Sequence of Paired box protein Pax-6 (Homo sapiens) (P26367 whole entry, looked up): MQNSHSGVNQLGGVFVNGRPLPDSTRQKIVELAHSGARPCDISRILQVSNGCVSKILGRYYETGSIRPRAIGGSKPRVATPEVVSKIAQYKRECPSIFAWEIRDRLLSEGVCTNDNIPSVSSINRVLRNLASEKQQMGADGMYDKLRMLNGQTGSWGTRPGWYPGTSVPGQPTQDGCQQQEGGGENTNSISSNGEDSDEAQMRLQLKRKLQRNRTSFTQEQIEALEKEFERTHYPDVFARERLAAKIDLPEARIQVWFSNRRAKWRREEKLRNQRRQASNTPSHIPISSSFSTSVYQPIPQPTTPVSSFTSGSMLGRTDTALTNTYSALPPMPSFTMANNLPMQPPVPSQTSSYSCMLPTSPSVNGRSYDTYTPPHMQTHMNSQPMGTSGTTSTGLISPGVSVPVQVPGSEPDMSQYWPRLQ
Sequence of human Peroxisome Proliferator-activated Receptor alpha (PPARa), PPARA (gene 5465) (Q07869 whole entry, looked up, the tested form may be a part): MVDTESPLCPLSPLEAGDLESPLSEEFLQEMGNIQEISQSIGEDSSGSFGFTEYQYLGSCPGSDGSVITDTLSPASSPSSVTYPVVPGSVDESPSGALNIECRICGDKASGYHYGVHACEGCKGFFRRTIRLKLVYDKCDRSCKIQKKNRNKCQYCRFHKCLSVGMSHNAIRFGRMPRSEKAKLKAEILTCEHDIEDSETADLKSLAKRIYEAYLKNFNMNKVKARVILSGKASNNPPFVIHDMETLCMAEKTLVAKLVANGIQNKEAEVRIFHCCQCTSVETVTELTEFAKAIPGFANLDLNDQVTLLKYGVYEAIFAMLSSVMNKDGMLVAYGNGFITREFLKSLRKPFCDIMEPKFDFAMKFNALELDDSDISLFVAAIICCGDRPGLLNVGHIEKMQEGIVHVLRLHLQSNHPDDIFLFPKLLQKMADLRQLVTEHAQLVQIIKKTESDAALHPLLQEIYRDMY

CC(C)C1OCCN1CCOC(=O)NCCCCCCNC(=O)OCCN1CCOC1C(C)C (stereo not drawn)
inactive: [1] | [2] | [3] | [4] | [5] | [6] | [7] | CD40, CD40 (gene 958)
active: [5] 33 µM

O=C(CC(C(=O)OC1CCCCC1)S(=O)(=O)O)OC1CCCCC1 (stereo not drawn)
active: [14] 35.1 µM
inactive: [8] | [9] | [10] | [11] | [12] | [13] | [15]

c1ccc2c(c1)Oc1ccccc1S2
active: [12] 146 µM
inactive: [8] | [9] | [10] | [16] | [11] | [13] | [14] | [15]

CC(C)CC(=O)CC(C)CC(C)C (stereo not drawn)
inactive: [8] | [9] | [10] | [16] | [13] | [6] | CD40, CD40 (gene 958)
active: [12] 116 µM | [1] 36 µM | [2] 35.2 µM | [3] 34.6 µM | [4] 20 µM | [5] 32.6 µM | [7] 37.2 µM

O=C(Oc1ccccc1)c1ccccc1
inactive: [9] | [11] | [12] | [15] | [17] | [18]

Nc1nc(N)c2nc(-c3ccccc3)c(N)nc2n1
inactive: [19] | [17] | [18]

CC(C)(C)C(=O)C(=O)O
inactive: [19]

c1ccc(CNc2ncnc3nc[nH]c23)cc1
inactive: [8] | [10] | [11] | [12] | [13] | [14] | [15] | [17] | [18]

CCCCCCCCCCCCCCCCCC[N+](C)(C)C
active: [10] 5.86 µM | [12] 4.81 µM | [1] 5 µM | [14] 40.9 µM | [2] 3.46 µM | [3] 5 µM | [4] 2.9 µM | [5] 1.23 µM | [7] 3.73 µM | CD40, CD40 (gene 958) 5 µM
inactive: [8] | [9] | [16] | [11] | [13] | [6] | [15]

O=[N+]([O-])c1cc[n+]([O-])cc1
inactive: [19]

COc1cc(CNC(=O)CCCC/C=C/C(C)C)ccc1O
active: [4] 15.1 µM | CD40, CD40 (gene 958) 20 µM
inactive: [1] | [2] | [3] | [4] | [5] | [6] | [7] | CD40, CD40 (gene 958) | [17] | [18]

COc1ccc2ccccc2c1
inactive: [8] | [9] | [10] | [16] | [11] | [13] | [14] | [17] | [18]

NC(N)=Nc1nc(CSCCC(N)=NS(N)(=O)=O)cs1
inactive: [8] | [10] | [16] | [11] | [12] | [13] | [14] | [15] | [17] | [18]

CC(=O)CC(=O)OC(C)(C)C
inactive: [19]

O=[N+]([O-])c1ccc(ON=Cc2cc(Br)c(O)c(Br)c2)c([N+](=O)[O-])c1
inactive: [19]

CCO[Si](CCCN)(OCC)OCC
inactive: [8] | [9] | [10] | [16] | [11] | [12] | [13] | [14]

CCC[Si](OC(C)=O)(OC(C)=O)OC(C)=O
inactive: [1] | [2] | [3] | [4] | [5] | [6] | [7] | CD40, CD40 (gene 958)

Oc1ccc2c(c1)Cc1ccccc1-2
inactive: [17] | [18]
active: [19] 36.3 µM

C[C@@H]1[C@H](O)[C@@H](C)/C=C/C=C/C=C/C=C/C=C/C=C/C=C/[C@H](O[C@@H]2O[C@H](C)[C@@H](O)[C@H](N)[C@@H]2O)C[C@@H]2O[C@](O)(C[C@@H](O)C[C@@H](O)[C@H](O)CC[C@@H](O)C[C@@H](O)CC(=O)O[C@H]1C)C[C@H](O)[C@H]2C(=O)O
inactive: [17] | [18]

CC(O)(c1ccc(Cl)cc1)c1ccc(Cl)cc1
inactive: [19]

Cc1cccc(NC(=S)N(C)C)c1
inactive: [19]

CCCCCCC/C=C/C=O
inactive: [19]

CCOc1nc2cccc(C(=O)OC(C)OC(=O)OC3CCCCC3)c2n1Cc1ccc(-c2ccccc2-c2nn[nH]n2)cc1 (stereo not drawn)
inactive: [17] | [18]

COc1ccc(COC=O)cc1
inactive: [19]

CNCCC(Oc1ccc(C(F)(F)F)cc1)c1ccccc1 (stereo not drawn)
active: [17] 75.8 µM | [18] 69.4 µM

CNC(=O)Nc1ccc(Cl)c(Cl)c1
inactive: [19]

CCC(=O)C(=O)CC
inactive: [19]

O=S(=O)(O)c1cc(Cl)c(Cl)cc1Cl
inactive: [19]

CCCCCCCCCCCCN(CCO)CCO
inactive: [19]
